# About 2,000 (36%) of roughly 5,500 compounds were called active. Another 18% or so got no clear call; they are omitted. Some of the results follow. Values without a mark were called inactive. Cut-off read from the data, not from the text of the source: active = normalized growth mostly below about 0.91 (no sharp cut-off); inconclusive = no clear call, values can overlap the other calls; inactive = mostly above about 0.92.
# Assay: chemical genetic growth profiling, strain panel (AID 1159580);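 note: tested at 20 µM; growth read once vehicle control cultures reached saturation at 30 °C; 1 = growth at the plate median or of vehicle wells; lower values mean less growth of the strain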
# Settings: S. cerevisiae deletion strains, growth OD
# [1] = locus YAL013W, strain DEP1, active compounds read low
# [2] = locus YAL040C, strain CLN3, active compounds read low
# [3] = locus YCL061C, strain MRC1 (second series), active compounds read low
# [4] = locus YDR150W, strain NUM1, active compounds read low
# [5] = locus YDR363W, strain ESC2, active compounds read low
# [6] = locus YER002W, strain NOP16, active compounds read low
# [7] = locus YGR229C, strain SMI1, active compounds read low
# [8] = locus YMR307W, strain GAS1, active compounds read low
# [9] = locus YNL128W, strain TEP1, active compounds read low
# [10] = locus YNL175C, strain NOP13, active compounds read low
# [11] = locus YNL197C, strain WHI3, active compounds read low
# [12] = locus YNL224C, strain SQS1, active compounds read low
# [13] = locus YOR083W, strain WHI5 (second series), active compounds read low
# [14] = locus YPL055C, strain LGE1, active compounds read low
# [15] = locus YPL241C, strain CIN2, active compounds read low
smiles,measurement,setting,value
Oc1cc2c(cc1O)C(c1ccccc1)CNCC2 (stereo not drawn),normalized growth,[1],0.977
same,normalized growth,"locus YAL021C, strain ccr4, active compounds read low",0.972
same,normalized growth,"locus YAL026C, strain drs2, active compounds read low",0.988
same,normalized growth,"locus YAL030W, strain snc1, active compounds read low",1.01
same,normalized growth,[2],1.03
same,normalized growth,"locus YBL061C, strain skt5, active compounds read low",0.996
same,normalized growth,"locus YBR009C, strain hhf1, active compounds read low",1.05
same,normalized growth,"locus YBR023C, strain chs3, active compounds read low",0.998
same,normalized growth,"locus YBR171W, strain sec66, active compounds read low",0.912
same,normalized growth,"locus YBR231C, strain swc5, active compounds read low",1.01
same,normalized growth,"locus YBR279W, strain paf1, active compounds read low",0.988
same,normalized growth,"locus YCL011C, strain gbp2, active compounds read low",0.984
same,normalized growth,"locus YCL016C, strain dcc1, active compounds read low",1
same,normalized growth,[3],0.982
same,normalized growth,"locus YCL061C, strain MRC1, active compounds read low",0.992
same,normalized growth,"locus YCL069W, strain vba3, active compounds read low",1
same,normalized growth,"locus YCR088W, strain abp1, active compounds read low",0.999
same,normalized growth,"locus YDL005C, strain med2, active compounds read low",1
same,normalized growth,"locus YDL040C, strain nat1, active compounds read low",1.01
same,normalized growth,"locus YDR001C, strain nth1, active compounds read low",0.994
same,normalized growth,"locus YDR069C, strain doa4, active compounds read low",0.974
same,normalized growth,"locus YDR137W, strain rgp1, active compounds read low",0.967
same,normalized growth,[4],0.963
same,normalized growth,"locus YDR159W, strain sac3, active compounds read low",1.01
same,normalized growth,"locus YDR195W, strain ref2",1.07
same,normalized growth,"locus YDR297W, strain sur2, active compounds read low",0.996
same,normalized growth,"locus YDR334W, strain swr1, active compounds read low",0.963
same,normalized growth,"locus YDR335W, strain msn5, active compounds read low",0.979
same,normalized growth,[5],0.983
same,normalized growth,"locus YDR392W, strain spt3, active compounds read low",0.845
same,normalized growth,"locus YEL003W, strain gim4, active compounds read low",0.976
same,normalized growth,"locus YEL037C, strain rad23, active compounds read low",1
same,normalized growth,"locus YEL061C, strain CIN8 (second series), active compounds read low",0.99
same,normalized growth,[6],1
same,normalized growth,"locus YER015W, strain faa2, active compounds read low",1.02
same,normalized growth,"locus YER016W, strain bim1, active compounds read low",1.01
same,normalized growth,"locus YER111C, strain swi4, active compounds read low",0.993
same,normalized growth,"locus YER155C, strain BEM2 (second series), active compounds read low",1.01
same,normalized growth,"locus YFR010W, strain ubp6, active compounds read low",0.95
same,normalized growth,"locus YGL167C, strain pmr1, active compounds read low",0.994
same,normalized growth,"locus YGL173C, strain kem1, active compounds read low",1
same,normalized growth,"locus YGL227W, strain vid30, active compounds read low",1.01
same,normalized growth,"locus YGL240W, strain doc1, active compounds read low",1.05
same,normalized growth,"locus YGL253W, strain hxk2, active compounds read low",0.991
same,normalized growth,[7],0.958
same,normalized growth,"locus YHR013C, strain ard1, active compounds read low",0.96
same,normalized growth,"locus YHR027C, strain rpn1, active compounds read low",0.989
same,normalized growth,"locus YHR030C, strain SLT2, active compounds read low",0.986
same,normalized growth,"locus YHR079C, strain IRE1, active compounds read low",0.989
same,normalized growth,"locus YHR142W, strain chs7, active compounds read low",0.916
same,normalized growth,"locus YJL092W, strain hpr5, active compounds read low",0.974
same,normalized growth,"locus YJL095W, strain BCK1 (second series), active compounds read low",1.01
same,normalized growth,"locus YJL095W, strain BCK1, active compounds read low",0.98
same,normalized growth,"locus YJL115W, strain asf1, active compounds read low",0.991
same,normalized growth,"locus YJL129C, strain trk1, active compounds read low",0.921
same,normalized growth,"locus YJL154C, strain vps35, active compounds read low",1
same,normalized growth,"locus YJL164C, strain tpk1, active compounds read low",0.967
same,normalized growth,"locus YJL166W, strain qcr8, active compounds read low",0.995
same,normalized growth,"locus YJL187C, strain SWE1, active compounds read low",1
same,normalized growth,"locus YJR066W, strain TOR1, active compounds read low",0.943
same,normalized growth,"locus YKL160W, strain elf1, active compounds read low",0.942
same,normalized growth,"locus YKR026C, strain gcn3, active compounds read low",0.995
same,normalized growth,"locus YKR091W, strain srl3, active compounds read low",1
same,normalized growth,"locus YLL001W, strain dnm1, active compounds read low",0.989
same,normalized growth,"locus YLL026W, active compounds read low",1
same,normalized growth,"locus YLL041C, strain sdh2, active compounds read low",0.989
same,normalized growth,"locus YLR027C, strain aat2, active compounds read low",0.977
same,normalized growth,"locus YLR113W, strain HOG1, active compounds read low",0.979
same,normalized growth,"locus YLR221C, strain rsa3, active compounds read low",0.948
same,normalized growth,"locus YLR258W, strain gsy2, active compounds read low",1.02
same,normalized growth,"locus YLR262C, strain YPT6 (second series), active compounds read low",0.919
same,normalized growth,"locus YLR320W, strain mms22, active compounds read low",0.966
same,normalized growth,"locus YLR342W, strain FKS1, active compounds read low",0.994
same,normalized growth,"locus YLR357W, strain rsc2, active compounds read low",1.04
same,normalized growth,"locus YLR370C, strain arc18, active compounds read low",0.991
same,normalized growth,"locus YLR384C, strain iki3, active compounds read low",1.01
same,normalized growth,"locus YML120C, strain ndi1, active compounds read low",0.94
same,normalized growth,"locus YMR058W, strain fet3, active compounds read low",0.945
same,normalized growth,"locus YMR125W, strain sto1, active compounds read low",1.02
same,normalized growth,"locus YMR129W, active compounds read low",0.984
same,normalized growth,"locus YMR205C, strain PFK2, active compounds read low",1.06
same,normalized growth,"locus YMR231W, strain pep5, active compounds read low",1.02
same,normalized growth,[8],0.992
same,normalized growth,"locus YNL071W, strain lat1, active compounds read low",0.964
same,normalized growth,[9],0.981
same,normalized growth,[10],1.04
same,normalized growth,"locus YNL183C, strain NPR1, active compounds read low",0.952
same,normalized growth,[11],1.03
same,normalized growth,"locus YNL209W, strain ssb2, active compounds read low",0.997
same,normalized growth,[12],0.993
same,normalized growth,"locus YNL248C, strain rpa49, active compounds read low",0.93
same,normalized growth,"locus YNL322C, strain KRE1 (second series), active compounds read low",0.989
same,normalized growth,"locus YNR049C, strain mso1, active compounds read low",1
same,normalized growth,"locus YOR001W, strain rrp6, active compounds read low",0.918
same,normalized growth,"locus YOR070C, strain gyp1, active compounds read low",0.992
same,normalized growth,"locus YOR080W, strain dia2, active compounds read low",1
same,normalized growth,[13],1.02
same,normalized growth,"locus YOR083W, strain WHI5, active compounds read low",0.922
same,normalized growth,"locus YOR106W, strain vam3, active compounds read low",0.919
same,normalized growth,"locus YOR231W, strain MKK1, active compounds read low",0.941
same,normalized growth,"locus YOR265W, strain rbl2, active compounds read low",0.997
same,normalized growth,"locus YOR270C, strain vph1, active compounds read low",0.967
same,normalized growth,"locus YOR290C, strain snf2, active compounds read low",0.92
same,normalized growth,"locus YPL051W, strain arl3, active compounds read low",0.938
same,normalized growth,[14],0.948
same,normalized growth,"locus YPL078C, strain atp4, active compounds read low",0.945
same,normalized growth,"locus YPL106C, strain sse1, active compounds read low",0.972
same,normalized growth,"locus YPL240C, strain hsp82, active compounds read low",0.983
same,normalized growth,[15],0.997
same,normalized growth,"locus YPL256C, strain CLN2, active compounds read low",0.984
Oc1cc2c(cc1O)[C@H]1c3ccccc3CN[C@@H]1CC2,normalized growth,[1],0.9 (active)
same,normalized growth,[2],1.01
same,normalized growth,[3],0.845 (active)
same,normalized growth,[4],0.848 (active)
same,normalized growth,[5],0.985
same,normalized growth,[6],1.03
same,normalized growth,"locus YGR078C, strain PAC10, active compounds read low",1
same,normalized growth,[7],0.685 (active)
same,normalized growth,"locus YJR075W, strain HOC1, active compounds read low",0.843 (active)
same,normalized growth,"locus YMR263W, strain SAP30, active compounds read low",1
same,normalized growth,[8],0.871 (active)
same,normalized growth,[9],1.01
same,normalized growth,[10],1.03
same,normalized growth,[11],1.02
same,normalized growth,[12],1.02
same,normalized growth,[13],1.01
same,normalized growth,[14],0.864 (active)
same,normalized growth,[15],0.925 (active)

# Source: PubChem BioAssay AID1159580 (chemical genetic matrix, 2015)
